Compound activity deposited in PubChem by NMMLSC.
MEKK3 PB1 HTS: modulators of MEKK3-MEK5 PB1 binding, primary screen, biochemical, wildtype MEKK3, multiplex bead flow cytometry, Alexa488-MEK5. bead-based flow cytometry, Alexa488-MEK5 binding to MEKK3; actives lie on both sides; 0 = blocked by unlabeled MEK5, 100 = vehicle. binding response (% of control), % at 10 µM. actives 1.4% (n = 290,000);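 active = binding response more than 3 SD above or below the average of its plate-row segment, actives on both sides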;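 also: Alexa488 bead fluorescence after subtracting the streptavidin-only scavenger bead signal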
GRK2 aptamer HTS: compounds blocking aptamer binding on GRK2 – biochemical, human GRK2, bead flow cytometry, HTS, primary screen | Beta-adrenergic receptor kinase 1 (Homo sapiens), P25098 | FAM-aptamer displacement from GRK2 | inhibition of aptamer binding, % at 10 µM | actives 0.59% (n = 330,000) | AID 488847, 2010;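 active = inhibition of aptamer binding above 40%, roughly 3 SD of noise, on plates passing a quality check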;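 also: median bead fluorescence of bound FAM aptamer so fluorescent compounds give negative values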
Target sequence (P25098 whole entry, looked up): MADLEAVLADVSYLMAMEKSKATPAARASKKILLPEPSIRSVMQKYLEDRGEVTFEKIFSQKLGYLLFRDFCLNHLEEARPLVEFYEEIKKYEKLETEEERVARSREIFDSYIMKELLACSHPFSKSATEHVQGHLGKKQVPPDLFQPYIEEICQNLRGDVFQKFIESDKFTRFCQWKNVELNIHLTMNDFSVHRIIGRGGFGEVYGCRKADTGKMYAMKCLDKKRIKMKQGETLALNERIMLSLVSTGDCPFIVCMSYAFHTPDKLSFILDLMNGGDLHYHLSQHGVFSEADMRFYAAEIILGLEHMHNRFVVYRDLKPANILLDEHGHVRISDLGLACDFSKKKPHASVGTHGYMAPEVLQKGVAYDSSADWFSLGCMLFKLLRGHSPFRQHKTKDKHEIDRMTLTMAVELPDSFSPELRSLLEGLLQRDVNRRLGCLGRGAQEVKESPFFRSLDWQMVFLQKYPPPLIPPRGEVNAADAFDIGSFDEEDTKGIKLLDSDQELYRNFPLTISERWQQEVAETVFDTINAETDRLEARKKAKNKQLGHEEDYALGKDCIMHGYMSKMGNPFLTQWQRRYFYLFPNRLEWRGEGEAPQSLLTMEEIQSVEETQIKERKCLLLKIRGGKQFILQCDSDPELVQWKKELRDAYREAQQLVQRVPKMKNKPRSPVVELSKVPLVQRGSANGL
MEKK2wt PB1 HTS: modulators of MEK5 binding to wildtype MEKK2, primary screen, biochemical, multiplex bead flow cytometry, Alexa488-MEK5; actives 1.1% (n = 290,000); Mitogen-activated protein kinase kinase kinase 2 (Homo sapiens), Q9Y2U5; binding response (% of control), % at 10 µM; AID 1531, 2009; Alexa488-MEK5 binding to MEKK2 WT; actives lie on both sides; in the data active = binding response below about 67% or above about 130%
MEKK2 mut-MEK5: MEK5 binding signal on mutant MEKK2 PB1, primary screen, biochemical, multiplex bead flow cytometry, Alexa488-MEK5; Alexa488-MEK5 binding to MEKK2 mutant; percent response, % at 10 µM; actives 0.35% (n = 290,000); in the data active = percent response above about 24%, passing the limit was not always enough
Beta2AR agonist: beta2AR agonists driving receptor internalization, primary screen, cell-based, FAP fluorogen, flow cytometry; Beta-2 adrenergic receptor (Homo sapiens), P07550; Am2.2-beta2AR cells; response, % (test concentration not listed); actives 0.43% (n = 340,000);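 active = response above a set limit, near 3 SD of response in nonfluorescent compounds, cut at about 42% in these data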
B2AR ag CP1: beta2AR agonists via receptor internalization, confirmation, cell-based, FAP fluorogen, flow cytometry, single point, cherry pick 1. shares compounds with Beta2AR agonist. actives 25% (n = 1,100). percent response (surface receptor), % at 10 µM. Am2.2-beta2AR cells, FAP surface receptor; stronger effect = lower value;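 active = surface receptor percent response at or below 58%, roughly 3 SD from nonfluorescent compounds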
B2AR FAP counter: fluorescence artifact in beta-2AR agonist FAP counterscreen. shares compounds with Beta2AR agonist. Am2.2 cells, FAP fluorogen flow cytometry; stronger effect = lower value. calls only at 10 µM. 1,100 tested, under 10 active;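 active = percent response below a set limit in fluorescence channel 1 and below 50% in channel 8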
* marks the source's active call; other numbers are inactive results; i = inactive; / = no result given; + = active, no number. In the library only some 2.9% were active in any assay of this set; here they are far more common.

SMILES	MEKK3 PB1 HTS	GRK2 aptamer HTS	MEKK2wt PB1 HTS	MEKK2 mut-MEK5	Beta2AR agonist	B2AR ag CP1	B2AR FAP counter
N=c1n(CC(=O)c2ccc(Br)cc2)c2ccccc2n1Cc1ccccc1	/	0	/	/	74*	33*	i
Cc1ccc(OCC(=O)Nc2ccc(-c3nc4ncccc4o3)cc2)c(C)c1	108	0	109	4	116*	16*	i
CC1CC(C)CN(S(=O)(=O)c2ccc(C(=O)NCCCn3ccnc3)cc2)C1 (configuration not stated)	84	0	96	-7	55*	106	i
COc1ccc(C2/C=C\CN(C(=O)c3ccccc3)CC(=O)N2Cc2ccc(F)cc2)cc1 (configuration not stated)	101	12	88	1	-8	78	i
COc1ccc(Cl)c(NC(=O)Cn2nnc(-c3ccccc3N)n2)c1	99	0	95	-1	-17	124	i
COc1ccc(NC(=O)COc2ccc(C(=O)OCC(=O)N(C(C)C)C(C)C)cc2OC)cc1	118	5	104	-1	-1	/	/
CC(C)[C@H](NC(=O)[C@@H]1Cc2c([nH]c3ccccc23)C2c3ccccc3C(=O)N21)C(=O)N1CCC[C@@H]1C(=O)O (some centres not stated)	99	0	99	-1	12	/	/
S=C(Nc1ccc(Br)cc1Cl)Nn1cnnc1	84	1	83	-12	-3	/	/
S=C1N(c2ccccc2)C(c2ccc(Cl)cc2)N2CCCN12 (configuration not stated)	105	0	113	8	4	/	/
COc1ccc(OC)c(C(=O)NC(CC(N)=O)c2ccc(N3CCN(c4ccccn4)CC3)c([N+](=O)[O-])c2)c1 (configuration not stated)	103	2	104	-8	16	141	i
Cc1cccc(OCc2n(CC(=O)OC3CC(C)CCC3C(C)C)c3ccccc3[n+]2C)c1 (configuration not stated)	103	0	183*	30	10	96	i
CCCCC(=O)Nc1ccc(C(=O)N2CCCC(C(=O)OCC)C2)cc1 (configuration not stated)	91	2	96	-1	61*	41*	i
COc1cccc(CNC(=O)C2CCN(S(=O)(=O)c3ccc(-n4cnnn4)cc3)CC2)c1	105	0	114	16	-1	/	/
Cc1cccc(NC(=O)c2cc3ccccc3o2)c1	103	1	99	-4	8	/	/
COc1ccccc1/C=C/c1onc(C)c1S(=O)(=O)N1CCC(C(=O)NC(C)C)CC1	96	0	99	-2	44*	97	i
COc1ccc(C(=S)N2CCN(c3ccccc3C)CC2)cc1	71	0	73	3	-3	/	/
CC(=O)Oc1c2occc2cc2ccc(=O)oc12	89	1	100	3	-1	/	/
O=C(N[C@@H](Cc1ccccc1)C(=O)OCc1ccccc1)c1nc[nH]c1C(=O)NCc1ccccc1	108	0	104	3	63*	106	i
CC(C)(C)c1ccc(-n2nc(C#N)c(Cl)cc2=O)cc1	99	/	102	-3	52*	22*	+
O=C(CN1CCN(Cc2ccccc2)CC1)Nc1ccc(N2CCOCC2)cc1	116	0	113	4	50*	118	i
CC(=O)C1=C(O)C(=O)N(c2ccc(S(=O)(=O)Nc3nccs3)cc2)C1c1ccc(F)cc1 (configuration not stated)	98	0	99	-5	-6	/	/
Cc1sc(NC(=O)C2=COCCO2)c(C(N)=O)c1C	/	0	/	/	4	/	/
CCSc1nc2nccnc2c(=O)[nH]1	/	/	/	/	2	/	/
Cc1cc(C)cc(OCC(O)CN2CCC(CN3C(=O)c4cccc5cccc(c45)C3=O)CC2)c1 (configuration not stated)	/	0	/	/	12	/	/
CCOC(=O)CCc1cnccc1-c1cccc(OC)c1O	98	1	97	-2	0	/	/
SMILES	MEKK3 PB1 HTS	GRK2 aptamer HTS	MEKK2wt PB1 HTS	MEKK2 mut-MEK5	Beta2AR agonist	B2AR ag CP1	B2AR FAP counter
NC(=S)N=Nc1c(O)n(Cc2ccc(F)cc2)c2ccccc12	100	0	97	13	-3	102	i
CCN(CC)c1ccc([C@H]2[C@@H]3CCCC[C@]3(O)CCN2CC(=O)NCc2ccco2)cc1	92	0	91	-13	23	126	i
C[C@H](CO)N1C[C@H](C)[C@@H](CN(C)S(=O)(=O)c2cn(C)cn2)Oc2c(NC(=O)Nc3ccc4c(c3)OCO4)cccc2C1=O	/	2	/	/	1	/	/
Cc1ccc(O)c(NC(=O)c2cccc(NC(=O)c3ccco3)c2)c1	105	0	103	1	85*	19*	i
COc1cc(OC)nc(NC(=O)CSc2nnc(-c3ccccc3)n2C2CCCCC2)n1	92	3	97	-3	97*	19*	i
CCOC(=O)C1CCN(S(=O)(=O)c2ccc3c(c2)N(C(C)=O)CC(C)S3)CC1 (configuration not stated)	101	6	100	1	50*	78	i
NC(=S)N=Nc1c(O)n(Cc2ccc(Br)cc2)c2ccccc12	101	0	94	-2	-7	/	/
Cc1ccc(NC(=O)CN(C)S(=O)(=O)c2ccc3c(c2)n(C)c(=O)c(=O)n3C)cc1	100	0	100	-4	-8	/	/
O=C(NCc1cccc(Cl)c1)c1ccc2ccccc2n1	102	0	102	1	-13	/	/
CCOc1ccccc1C(=O)Nc1ccc(S(=O)(=O)N2CCOCC2)cc1	108	0	107	11	-8	/	/
Cc1ccnc(NC(=O)c2ccc([N+](=O)[O-])o2)c1	96	4	98	1	49*	93	i
Cc1cc(C)n2nc(C(=O)Nc3ccc(S(=O)(=O)N4CCCC4)cc3)nc2n1	81	1	78	-26	46*	98	i
COc1ccc(CNC(=O)COC(=O)c2ccc(Br)cc2)cc1	112	0	107	3	5	/	/
